Reference: the GenesisPotency data set
Screen size: about 290,000 compounds; about 3,000 (1%) were called active. No stated cut-off is given here; in the data, active means inhibition mostly above about 36% (no sharp cut-off); inactive means mostly below about 34%. Only a selection was taken, and actives are over-represented in it overall.

target: T1, Nucleotide-binding oligomerization domain-containing protein 1, Homo sapiens (UniProt Q9Y239); assay: NOD1 signaling inhibitors, primary screen, cell-based, luminescence, uHTS (AID 1578)
T1 sequence (whole entry): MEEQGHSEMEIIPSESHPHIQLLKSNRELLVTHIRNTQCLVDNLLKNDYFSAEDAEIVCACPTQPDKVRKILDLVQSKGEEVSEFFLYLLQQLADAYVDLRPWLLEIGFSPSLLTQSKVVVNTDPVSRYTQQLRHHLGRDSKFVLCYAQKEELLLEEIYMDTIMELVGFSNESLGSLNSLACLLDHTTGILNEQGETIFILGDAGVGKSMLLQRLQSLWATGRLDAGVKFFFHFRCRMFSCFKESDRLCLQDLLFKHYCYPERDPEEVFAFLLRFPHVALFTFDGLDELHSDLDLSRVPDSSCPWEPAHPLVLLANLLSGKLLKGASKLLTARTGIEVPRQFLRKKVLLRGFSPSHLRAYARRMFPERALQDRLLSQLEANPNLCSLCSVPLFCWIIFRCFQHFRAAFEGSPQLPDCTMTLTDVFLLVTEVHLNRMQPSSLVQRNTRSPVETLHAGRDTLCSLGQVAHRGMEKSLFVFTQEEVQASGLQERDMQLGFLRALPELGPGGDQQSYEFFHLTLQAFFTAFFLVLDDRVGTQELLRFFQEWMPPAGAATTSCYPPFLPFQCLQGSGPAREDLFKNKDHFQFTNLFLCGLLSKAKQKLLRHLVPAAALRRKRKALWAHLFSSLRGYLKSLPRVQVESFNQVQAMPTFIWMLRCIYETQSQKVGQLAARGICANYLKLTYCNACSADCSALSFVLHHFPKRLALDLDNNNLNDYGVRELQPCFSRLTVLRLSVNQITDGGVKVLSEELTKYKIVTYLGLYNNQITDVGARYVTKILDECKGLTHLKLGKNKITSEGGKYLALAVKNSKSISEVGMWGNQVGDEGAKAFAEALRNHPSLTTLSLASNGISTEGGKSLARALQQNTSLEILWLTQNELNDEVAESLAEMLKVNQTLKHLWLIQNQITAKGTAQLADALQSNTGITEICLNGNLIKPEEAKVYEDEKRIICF

outcome, active:
COc1cccc(NC(=O)CN(C)CC(=O)Nc2ccc(C)c([N+](=O)[O-])c2)c1
COc1ccc(CCNc2ncnc3sc(C)cc23)cc1OC.Cl
O=C(Nc1nnc(-c2ccc(F)cc2)o1)c1cccc([N+](=O)[O-])c1
O=C(Nc1ccccc1C(=O)Nc1nnc(C(F)(F)F)s1)c1ccccc1
COc1cc(OC)c(OC)cc1/C=C/C(=O)c1ccc(NS(=O)(=O)c2ccc(C)cc2)cc1
COc1ccc(NC(=O)/C(Cl)=C(/Cl)S(=O)Cc2ccc(Cl)cc2)cn1 (stereo not given)
CC(C)(C)c1ccc(C(=O)N2CCCCCC2=O)cc1
Fc1ccc(NC(=S)N2CCCN(c3ccc(C(F)(F)F)cn3)CC2)c(F)c1
CCCCn1c(SCC(=O)Nc2nnc(CC)s2)nc2c1c(=O)n(C)c(=O)n2C
COc1ccc(-c2[nH]ncc2-c2ccc3c(c2)OCCO3)c(O)c1
N#CC1=C(N)N2C(=C(C#N)C1c1cccc(Br)c1)Nc1ccccc12 (stereo not given)
O=C(NCc1cccnc1)/C(=C/c1ccc(-c2cccc(Cl)c2)o1)S(=O)(=O)c1ccccc1
c1csc(C2=Nn3c(nnc3-c3ccncc3)SC2)c1
COc1ccccc1-c1cc(C(F)(F)F)nc(S(C)(=O)=O)n1
OCCCNc1cc(-c2ccnc(Nc3cccc(Cl)c3)n2)ccn1
COc1ccc(-c2cc(C(F)(F)F)nc(S(C)(=O)=O)n2)cc1
Cc1ccc(Cc2c(C)c(C#N)c3[nH]c4ccccc4n3c2=O)cc1
O=[N+]([O-])c1ccc(N/N=C/c2sc(N3CCOCC3)nc2-c2ccccc2)c(S(=O)(=O)Nc2ccccc2Cl)c1
O=C(Nc1nc(-c2ccccc2)cs1)C1CCCN(S(=O)(=O)c2ccccc2)C1 (stereo not given)
COc1ccc(CCNC(=O)C(C)n2nc(C)c3c(C)n(-c4ccc(C)cc4)nc3c2=O)c(OC)c1 (stereo not given)
CCOC(=O)c1sc(NC(=O)CSc2n[nH]c(-c3ccccc3)n2)c(C#N)c1C
Cc1ccc2oc(Nc3nc(-c4ccccc4)cc(=O)[nH]3)nc2c1
Cc1cc(C(=O)N/N=C/c2cc(Br)ccc2OC(=O)c2ccccc2)n[nH]1
CCn1nc(C)c(NC(=O)/C=C/c2ccc(OC)c(COc3ccc(Br)cc3)c2)c1C
O=C(Nc1ccc(F)cc1)c1ccc(CN2CCc3ccccc3C2)cc1
CCN1/C(=C/C=C/C=C/C=C/c2sc3ccccc3[n+]2CC)Sc2ccccc21.[I-]
CCC(=O)Nc1ccc(C(=O)Cn2ncc(Cl)c(Cl)c2=O)cc1
CCOc1cc(/C=C(/C#N)c2ccc(Cl)cc2)cc(Cl)c1OCC(=O)O
CN(C)S(=O)(=O)N1CCC(Oc2cccc(C(=O)NC3CCCCCC3)c2)CC1
Cc1ccc(-n2nc3c(=O)n(C(C)C(=O)NCCCc4ccccc4)nc(C)c3c2C)cc1 (stereo not given)
O=C(NC(NC(=S)Nc1ccc(Cl)cc1Cl)C(Cl)(Cl)Cl)c1cccc([N+](=O)[O-])c1 (stereo not given)
Br.CCCCCCCCn1c2c(c(=N)c3c1CCC3)CCCC2
CC(=O)c1cn(CCOc2ccccc2C)c2ccccc12
COc1ccc(Cn2c(O)c(C=Nc3ccccc3C(=O)O)c3ccccc3c2=O)cc1
COc1ccc(CC(=O)Nc2cccc(-c3nnc(-c4ccc(C)cc4)o3)c2)cc1OC
Cc1nn(-c2ccccc2)c(Cl)c1CN(C(=O)CCl)c1ccc(Cl)cc1
Oc1c(Cl)cc(Cl)cc1/C=C/c1ccc2cccc(O)c2n1
O=c1c2c(nc3c(-c4ccc(Cl)cc4)c[nH]n13)CCC2
Oc1ccc(CCNc2ncnc3ccc(Cl)cc23)cc1
Oc1c(Cl)cc(Cl)c2cccnc12
O=C(Sc1cccc2cccnc12)c1ccccc1Br
CN(C)S(=O)(=O)c1cccc(NC(=O)c2ccc(COc3ccccc3)cc2)c1
Cc1cccc(-n2c(SCC(=O)N3CCC(C(=O)O)CC3)nc3ccccc3c2=O)c1C
Cc1cccc(NC(=O)/C=C/c2ccc([N+](=O)[O-])s2)c1
COc1ccc(-n2c(C)c(C(C)=O)c3cc(OC(C)=O)ccc32)cc1
CCCN(CCC)S(=O)(=O)c1ccc(C(=O)Nc2nnc(-c3cc(OC)cc(OC)c3)o2)cc1
CC1=C(C(=O)OCc2ccc3c(c2)OCO3)C(c2ccc(Cl)cc2)NC(=O)N1 (stereo not given)
CCC1CCCCN1S(=O)(=O)c1ccc(C(=O)Nc2nnc(-c3ccccc3Cl)o2)cc1 (stereo not given)
CCCc1nnc(NC(=O)c2nc(S(=O)(=O)Cc3ccc(C)cc3)ncc2Cl)s1
Cc1ccc2nc(NC(=O)CSCC(=O)OCC(=O)c3ccc(Br)cc3)sc2c1
COc1ccc(C(C(=O)NC2CCCCC2)N(C(=O)CCl)c2cccc(Cl)c2)cc1 (stereo not given)
CCOC(=O)/C=C/S(=O)(=O)c1ccc(NC(C)=O)cc1
O=C(Nc1nnc(-c2cccs2)o1)c1cccc(C(F)(F)F)c1
Cc1ccc(CS(=O)(=O)c2ccc(C(=O)N3CCN(c4ccccn4)CC3)cc2[N+](=O)[O-])cc1
COc1ccc(Cc2[nH]n3c(=O)c(Cl)c(C)nc3c2-c2ccccc2)cc1
CN(Cc1nccs1)C(=O)c1cc(COc2cccc3cnccc23)on1
O=[N+]([O-])c1ccccc1S(=O)(=O)Nc1cccc2cccnc12
Cc1ccc(N(Cc2cc(=O)[nH]c3ccccc23)C(=O)CCl)c(C)c1
COc1ccccc1C(=O)Nc1nc2ccccc2s1
CCN(CC)S(=O)(=O)c1ccc2[nH]cc(C(=O)NCCC3=CCCCC3)c(=O)c2c1
O=C1CSc2ccc(C(=O)Nc3cccc(S(=O)(=O)Nc4ccc(Br)cc4)c3)cc2N1
O=C(NNC(=O)c1ccccc1OCc1ccccc1)c1ccccc1O
COc1ccc2cc3c(N)nn(C(=O)c4ccc(F)cc4)c3nc2c1
COc1ccc(-c2csc(NC(=O)c3ccccc3NS(=O)(=O)c3ccc(F)c(F)c3)n2)cc1
Cc1ccc(C(=O)NC(=C(Cl)Cl)S(=O)(=O)c2ccccc2)cc1
O=[N+]([O-])c1cccc(S(=O)(=O)Nc2nc3ccccc3nc2Nc2cccc(S(=O)(=O)N3CCCCC3)c2)c1
COc1cc(OC)c(N(C)S(=O)(=O)c2cccc(C(=O)OCC(=O)c3c[nH]c4ccccc34)c2)cc1Cl
COc1ccc2cc3c(N)nn(C(=O)C4CCC(C(C)(C)C)CC4)c3nc2c1 (stereo not given)
O=C(CSc1n[nH]c(-c2ccccn2)n1)Nc1ccc(Cl)cc1
COc1ccc2cc3c(N)nn(C(=O)Cc4ccccc4OC)c3nc2c1
O=C(Oc1cc2oc(=O)cc(-c3ccccc3)c2cc1Cl)C1CCCCC1
COc1cccc(C(=O)/C=C/Nc2ccc(S(=O)(=O)Nc3cccc(C(C)=O)c3)cc2)c1
O=C(CSc1nnnn1C1CC2CCC1C2)Nc1ccnc2ccccc12 (stereo not given)
COc1ccc(Nc2oc(COc3ccccc3OC)nc2C#N)cc1
S=C(NNc1ccnc2cc(Cl)ccc12)Nc1ccccc1Cl
Cc1ccc(Nc2cc(C)nn2-c2nc(C)cc(=O)[nH]2)cc1
Cc1ccc(S(=O)(=O)c2ncccc2[N+](=O)[O-])cc1
Cc1cccc2cc(/C=N/NC(=O)c3ccccc3O)c(Cl)nc12
Cc1ccc(NC(=O)C2=C(c3ccccc3)S(=O)(=O)CCS2(=O)=O)cc1
CCC1Sc2ccc(S(=O)(=O)Nc3ccc(OC)c(OC)c3)cc2NC1=O (stereo not given)
N#CC(C#N)=C(Nc1ccc(F)cc1)SCc1cccc(F)c1
C/C(=N\NC(=O)C(c1ccccc1)c1ccccc1)c1ccccn1
O=C(c1cc(COc2cccc3cnccc23)on1)N1CCCC(CCCO)C1 (stereo not given)
Cc1[nH]n(-c2ccccc2)c(=O)c1/C=N/NC(=O)c1cccc([N+](=O)[O-])c1
COc1ccc(C(=O)Nc2ccc(-c3ccc(C)o3)cc2)cc1S(=O)(=O)N1CCOCC1
CCc1nnc(NC(=O)c2ccc(Cl)c(S(=O)(=O)N3CCc4ccccc43)c2)s1
CCC(=O)Nc1cccc(C(=O)/C=C/c2cc(Br)ccc2OC)c1
Cc1ccc2c(C(=O)CCl)c(C)[nH]c2c1
O=S1(=O)C=C(Sc2nc3cc(Cl)ccc3o2)c2ccccc21
Cc1nc(N2CCC(C(N)=O)CC2)c2c(-c3cccs3)csc2n1
COc1ccc2[nH]cc(C(=O)CCl)c2c1
CC(=O)N1CC(C)Sc2ccc(S(=O)(=O)NCCc3ccc(C)cc3)cc21 (stereo not given)
Oc1c(I)cc(I)c2cccnc12
Cc1ccc(S(=O)(=O)CC#CCOC(=O)c2ccc([N+](=O)[O-])cc2)cc1
CCN(CC)S(=O)(=O)c1ccc(Oc2ccc(S(=O)(=O)N(CC)CC)cc2)cc1
O=C(CN1C(=O)c2ccccc2S1(=O)=O)c1ccc2c(c1)OCCCO2
COc1ccc2cc3c(N)nn(C(=O)Cc4c[nH]c5ccccc45)c3nc2c1
CCOc1cc(C)c(Cl)cc1S(=O)(=O)n1nnc2ccccc21
Cc1cccc(-c2nnc(NC(=O)c3ccc(Cl)cc3)o2)c1
O=[N+]([O-])c1ccc(Sc2cccc3cccnc23)c([N+](=O)[O-])c1
Cc1ccc(C)c(NC(=O)c2ccccc2NS(=O)(=O)c2cc([N+](=O)[O-])ccc2C)c1
COc1cccc(-c2coc3c(C)c4oc(=O)c(CCC(=O)O)c(C)c4cc23)c1
COc1ccccc1NS(=O)(=O)c1cccc(NC(=O)c2sc3ccccc3c2Cl)c1
O=C(C1CCC(CNS(=O)(=O)c2cccs2)CC1)N1CCN(c2ccc(Cl)cc2)CC1 (stereo not given)
Cc1csc2ncnc(N3CCN(C(=S)Nc4ccc(C(F)(F)F)cc4)CC3)c12
COc1ccc(Nc2cc(Nc3cc(OC)c(OC)c(OC)c3)ncn2)cc1
O=C(Nc1nnc(SCc2c(Cl)cccc2Cl)s1)c1cccc([N+](=O)[O-])c1
Cn1c(=NC(=O)CCl)sc2ccccc21
COc1cccc(NS(=O)(=O)c2ccc3c(c2)CCN3C(C)=O)c1
CC(/C=C1\SC(=O)N(CCCC(=O)O)C1=O)=C\c1ccccc1
